# Test results published in PubChem BioAssay AID1347426 (Functional Genomics Laboratory (NCATS/FGL), 2020).
# Screen size: about 31,000 sequences; about 1,400 (4.5%) were called active. The entries come from a sample that favours actives as a whole. A number with no mark means an inactive call.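 The calls were made as follows: active = median seed-adjusted z-score above 1 or below -1; inactive = the rest.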
# Assay: Novel Modifiers of Survival Motor Neuron (SMN) Protein: Gene Identification via Genome-wide siRNA Screen;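 also: luminescence tracks full-length SMN protein made from the SMN2 reporter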
# Conditions: HEK293T SMN2-luciferase reporter, siRNA knockdown, 72 h; actives lie on both sides
# Procedure, shortened: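 Steps: spot 1 pmol siRNA, add Lipofectamine RNAiMax in serum-free DMEM, seed HEK293T SMN2–luciferase reporter cells; incubate 72 h at 37 °C; add ONE-Glo; normalize luminescence to control siRNA, log10, MAD. Candidates: |MAD| > 1.0.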
row,Sequence,median seed-adjusted z-score
1,GCUCCGAAGUGUUUACAAUTT against DQX1,-0.297
2,GCAGUGAUCAUAAUUCUCATT against SLC7A1,0.445
3,GACUUACCUUCUGAGCAUATT against ZNF792,0
4,CGCACAGUGCCUAACCCUATT against RAB26,0.171
5,CCCUCAAUUUGGUCUGUUUTT against SPINK2,-0.431
6,GCAAGUUAGUGGAUUAAAATT against FOXP1,-0.198
7,CAUUGUCAAUAUAACGAUUTT against GPR98,-0.509
8,CGCUGUUCAAUGAACUAUATT against GBA2,0.143
9,CAGCGAUUUUAAAUCGUAUTT against HSD17B13,-0.329
10,GACAUAUGCAAGAACUAUATT against PSAP,0.107
11,GGAAAACUCGUGUCCAUCATT against FARP1,-0.487
12,CAAUCAAAGGGAAACUUGATT against TPT1,0.236
13,GCACCUUCCGCGUCAUGUUTT against BTBD2,0.0303
14,CCUACUAUGUGAGCAAUGATT against EEF1G,-0.206
15,GGUCAAAUCAGCAAAGGUUTT against RNF25,-0.0826
16,GGAAUUCCAGUAACGAUGATT against RNF149,-0.17
17,CAAUAUUCCGUACAUAGAATT against MRAS,0.032
18,GGAUGUCAACUGUGCUUUUTT against MED24,-2.3 (active)
19,GGAUGCACCACAUCUAGUATT against RPS6KA3,-0.0233
20,AGAUGAAUCUGGAAUCGGUTT against LCN1,0.0607
21,GGGACGAGAUCAACGAGAATT against KIF5A,-0.348
22,CCAAGUAUCUGGUGGUGAATT against NDUFV1,-0.653
23,CUAUGUCAGUGGUCCUGAATT against RETSAT,-1.7 (active)

row,Sequence,median seed-adjusted z-score
1,CAUCCACACUGCAAUGAUATT against PILRB,0.0351
2,CGAAGUGAGUGAUAACAGUTT against RNF157,0.0197
3,GAUAUUUGCCUAUGCCUUUTT against ZMYND19,0.369
4,GCCCAAUACUUGCAAGUGATT against KCNA2,-1.03 (active)
5,GAAUUGCUGAUAAACCUAUTT against SMNDC1,-1.54 (active)
6,GGGUCAAGAUCGAGGAUAATT against MYOM3,-0.012
7,GGAUCAGUAAUAUACCACATT against MTFMT,-0.0119
8,CGUCAUCUUUGCGAAGAUUTT against EHD2,0.0989
9,GAAGAAAUGUUGUUCGAAUTT against KAL1,0.0824
10,CGGGCGAGUUUACUAUGUATT against ITCH,0.199
11,GAUGAGACUUUGACUAUAATT against FGD6,0.536
12,GCCUAUCAAUUGUUCGGGATT against TTF1,1.76 (active)
13,GAGCUUAGUGAUAAUAUAATT against ANP32E,-0.0648
14,GAACUCAUGUCCGACAUAATT against STX1A,0
15,UGGUGAAAAUUACAUCUGATT against CIP29,-1.18 (active)
16,CCUGUUUCCGUGAAGAAAATT against CXCR4,-0.347
17,GGCUAUGAUCAAAUCCUUATT against SLC17A4,0.262
18,ACCUCUACGUGGUCAGCUATT against DPP9,-0.224
19,AGAGAGCUCCGAACCUUCUTT against ICAM5,-1 (active)
20,CGUUCGGAAUAACUGAAAUTT against GNG7,-0.205
21,CCAUCAUCGACACACCCAATT against PRSS27,1.03 (active)
22,GCAUGAUCGGGAGGGUUUATT against PPID,-0.206
23,GCACUAUAUGAAUACGCAATT against AUP1,0.305

row,Sequence,median seed-adjusted z-score
1,CGGUAUCUAUGACACUGCATT against SLC25A5,-0.0501
2,GCAGGGCAUUUAUGGGACATT against KRT79,0.338
3,AGACCUCGAUUUCACAGUATT against PRMT8,0
4,GUCUGCUUUGUAUAGAUAATT against KLRC3,0.833
5,CCAUGGGAAUCCAAUCUGUTT against PTTG1,-0.459
6,GCUGACCGCUGGGUGAUAATT against TMPRSS6,1.29 (active)
7,GGAUGUUUUUCGAAGGAUATT against RHEB,-0.387
8,CCUCAUAAGUGUAAGAUAUTT against ZNF799,-1.02 (active)
9,GAUAUAAAGUCAUGAAGAATT against USP30,-0.646
10,CAAACGACCUUUGCCCAAATT against MED17,-2.06 (active)
11,GGAAGAACUUUCUCGGUAATT against TIMP2,0.0444
12,GCCGAGUCAGUAUCUAUGATT against STARD13,-0.0337
13,GCUUUACCACCGUACGAAATT against MST4,0.343
14,GAAUCAACUUUGCCGUGUUTT against SHMT2,-0.0453
15,GUCCCGAUCUGUGCUCUGATT against DUSP2,0.576
16,CACUAAUCGUGAGCAUGGATT against XRCC5,-1.11 (active)
17,AAGCCUACCAGGUCAAGUATT against EVI5L,0.0497
18,CAGUGUUAGUGGAUUCAGATT against TMEM87B,-0.51
19,CUGUGAAGAUAGAAGGAUATT against CAPZA1,-0.0237
20,CUCCACUGCUUUUCCAAGATT against DBX2,0.244
21,CAAGAUCUCAAGAAAUUCATT against CDK2,-0.347
22,GGCUUGAUGCUGGUACUUUTT against HACL1,-0.0664
23,GGGUCAUCAGUAGCAUUGATT against YWHAG,1.98 (active)
